# Source: PubChem (several laboratories)
# EBV LMP1 NFkB: Epstein-Barr LMP1 NF-kappaB reporter inhibition; LMP1-induced NF-kappaB luciferase reporter cells, luminescence; inhibition, % at 12.5 µM; 0.69% of 350,000 active; AID 504558; in the data active means inhibition above about 41%;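 further: 0% = neutral control wells and 100% = reference inhibitor control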
# LGR2 inh: Drosophila LGR2 receptor signaling inhibition. 0.35% of 380,000 active. inhibition, % at 9.99 µM. HEK293 LGR2, CRE-luciferase, bursicon-stimulated, 4 h;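 active means drop in luminescence signal, shown as inhibition above about 50% in the replicate tests, limit read from the data, passing the limit was not always enough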;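 further: agonist challenge used bursicon conditioned medium at about half maximal strength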
# EWS-Fli block: inhibitors of EWS/Fli oncoprotein transcriptional activity; A673 NR0B1-luciferase reporter, viability-normalised; inhibition, % at 12.6 µM; 0.67% of 350,000 active; AID 651661;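 active means mean inhibition of at least 50% after viability correction, with every replicate also passing that limit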;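 further: firefly luciferase signal divided by Alamar Blue viability fluorescence both relative to DMSO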
# TROY NFkB inh: blocks TROY-dependent signaling in reporter cells; Q293 LMP1-TROYcd NF-kB luciferase reporter, 4 h; inhibition, % at 10 µM; 0.98% of 360,000 active; AID 1347056;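 active means compounds whose plate-normalised and pattern-corrected inhibition of the luciferase reporter signal at the single screening dose is 50% or more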
# TWEAK-Fn14 inh: inhibitors of TWEAK-Fn14 interaction signaling; inhibition, % at 10 µM; TWEAK-stimulated Fn14 reporter cells, luciferase luminescence, 8 h; 2% of 360,000 active; AID 1159606; in the data active means inhibition above about 50%
# PAX8 inh HTS: inhibitors of PAX8 transcriptional activity in RMG-I cells; inhibition, % at 12.6 µM; RMG-I TPO-luciferase reporter, SteadyGlo, 24 h; AID 652154; 1.2% of 360,000 active;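 active means mean replicate inhibition at least 60% with every replicate also reaching 60%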;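 further: luciferase light reporting Pax8 driven TPO promoter activity; plate controls were median of neutral control wells for no effect and mitoxantrone controls for full effect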
# Active calls of the source: *; . = no result given. An excerpt weighted towards active compounds, which were near 3.1% of everything screened.
SMILES,EBV LMP1 NFkB,LGR2 inh,EWS-Fli block,TROY NFkB inh,TWEAK-Fn14 inh,PAX8 inh HTS
COc1ccc2nc(NC(=O)c3cccc(OCc4c(C)noc4C)c3)sc2c1,-14,.,.,35,52*,-13
COc1ccc(-c2cc(-c3ccccc3)c(C#N)c(S(C)=O)n2)cc1 (stereo unspecified),11,.,.,-20,12,76*
COc1cc(OC)c(S(=O)(=O)N2CCCCC2)cc1S(=O)(=O)N1CCCCC1,-5,.,.,.,83*,.
Cc1ccc(S(=O)(=O)N(C)C[C@@H]2OCCCC[C@H](C)Oc3ccc(NC(=O)Nc4ccc(F)cc4)cc3C(=O)N([C@@H](C)CO)C[C@H]2C)cc1,.,10,15,.,.,7
CO[C@H]1CN(C)C(=O)c2ccc(NC(C)=O)cc2OC[C@@H](C)N(C(=O)c2ccncc2)C[C@H]1C,.,-6,6,.,.,.
CCCNC(=O)N1CC2(C1)CN(C(=O)COC)[C@@H](CO)c1[nH]c3cc(OC)ccc3c12,.,-14,-7,.,.,-31
C[C@@H]1CN([C@@H](C)CO)S(=O)(=O)c2ccc(/C=C/c3ccccc3)cc2O[C@@H]1CN(C)Cc1ccc(C(=O)O)cc1,55*,21,2,36,30,1
Cc1ccc(-c2csc3ncnc(NCCN4CCOCC4)c23)cc1,5,.,.,18,42,3
O=c1[nH]c(NCc2ccccc2)nc2c1CCC2,-12,.,.,-7,-5,-8
CC(C)NC(=O)Nc1ccc2c(c1)C(=O)N([C@H](C)CO)C[C@H](C)[C@@H](CN(C)C(=O)NC1CCCCC1)OCCCC[C@@H](C)O2,.,6,.,.,.,3
COc1cccc(N=c2oc3ccccc3cc2-c2nc3ccccc3[nH]2)c1,-40,.,.,2,75*,-54
C[C@@H]1CCCCO[C@@H](CN(C)C(=O)c2ccccc2)[C@H](C)CN([C@H](C)CO)C(=O)c2cc(NC(=O)Nc3ccc(C(F)(F)F)cc3)ccc2O1,.,4,6,.,.,102*
COCCNc1nc(NCc2cccc(OC)c2OC)c2sccc2n1,.,6,9,10,-11,23
C[C@@H]1CCCCO[C@@H](CN(C)S(=O)(=O)c2ccc(Cl)cc2)[C@H](C)CN([C@@H](C)CO)C(=O)c2cc(N(C)C)ccc2O1,.,13,2,.,.,79*
CC(C)c1nc2sc3c(NCc4ccco4)ncnc3c2c2c1COC(C)(C)C2,0,.,.,.,52*,.
CC(Oc1ccc(F)cc1)C(=O)Nc1nc(-c2ccccn2)cs1 (stereo unspecified),14,7,27,74*,-94,69*
CCCc1sc(N/N=C/c2ccccn2)nc1-c1ccc(F)cc1,63*,.,.,-9,-20,.
C[C@H](CO)N1C[C@H](C)[C@@H](CN(C)Cc2ccc(-c3ccccc3)cc2)Oc2c(NC(=O)Nc3ccccc3)cccc2C1=O,.,-4,.,.,.,.
CCCC(=O)N1CCN(c2ccc(NC(=O)c3cc4ccccc4o3)cc2Cl)CC1,24,.,.,81*,95*,.
CC(C)c1nnc(NC(=O)c2nc(S(=O)(=O)Cc3ccccc3F)ncc2Cl)s1,.,-16,61*,.,.,0
O=C(C[C@H]1C[C@@H]2c3cc(NC(=O)Nc4ccccc4F)ccc3O[C@@H]2[C@H](CO)O1)NCCc1ccccc1,.,23,-4,.,.,.
CC(C)C#Cc1ccc2c(c1)O[C@H](CN(C)C(=O)Nc1ccccc1)[C@H](C)CN([C@@H](C)CO)S2(=O)=O,.,22,21,.,.,5
OC(CNCC1CCCO1)Cn1c2ccc(Cl)cc2c2cc(Cl)ccc21 (stereo unspecified),-36,.,.,-20,3,.
C[C@@H]1CN([C@H](C)CO)C(=O)c2cc(NC(=O)Nc3ccccc3)ccc2O[C@@H](C)CCCCO[C@H]1CN(C)S(=O)(=O)c1ccc(Cl)cc1,.,9,-22,.,.,70*
Cn1cccc1Cc1nnc(SCC(=O)N2CCc3ccccc32)n1-c1ccc(F)cc1,-8,-5,3,10,57*,25
O=[N+]([O-])c1ccc(Cl)c(S(=O)(=O)NCC2CCCO2)c1 (stereo unspecified),48*,-6,.,12,6,-5
C[C@H]1CN([C@@H](C)CO)C(=O)c2c(c3ccccc3n2C)-c2ccccc2CO[C@@H]1CN(C)S(=O)(=O)c1cn(C)cn1,.,21,-1,.,.,12
O=C1N[C@@H](Cc2ccccc2)COC(=O)[C@H](Cc2ccc(F)cc2)CC/C=C/C[C@@H]1CC(=O)N(CCO)Cc1ccccc1,-8,.,20,7,11,7
O=C(OC(C(=O)NCc1ccccc1)c1ccco1)c1ccccc1 (stereo unspecified),.,.,-13,.,.,-30
COc1ccc(-c2cc(C(F)(F)F)nc(S(=O)(=O)CCC(=O)N3CCOCC3)n2)cc1,-5,.,.,49,75*,.
